The list is not random: actives were taken first. Their share in the collection is about 2.9%.
Nrf2 inh: Nrf2 qHTS screen for inhibitors | 360,000 compounds, 2.1% hits | Potency, µM (highest dose often 46 µM), for inactives: top-dose activity change, negative = inhibition, actives largely listed as inhibitors | A549 ARE-Fluc reporter, luciferase luminescence, 18-24 h; also: % is scaled to controls: 0 for no effect and ±100 for the full control effect; nearly all actives have a fitted effect of over 60% in size
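In this cell-based qHTS, ARE-driven firefly luciferase in A549 cells reports Nrf2 activity; the luminescent signal after BugLite lysis is the measured value, with a prior CellTiter-Fluor read for cell health.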
Nrf2 ARE act: qHTS of Nrf2 Activators; AID 624171, 2012; Potency, µM (top dose mostly 46.1 µM), for inactives: at the highest dose activation, hits mostly activators; AREc32 ARE-luciferase reporter (MCF7-derived line), luminescence, 24 h; 410,000 compounds, 0.31% hits; also: % of control where 0% means no effect; nearly all actives have a fitted effect of over 65% in size
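AREc32 cells carrying an ARE-driven firefly luciferase, 1000 cells/well in OPTI-MEM with 5% FBS, dosed after overnight attachment and incubated 24 hr at 37 deg C. Steady-Glo luminescence read after 30 min at RT.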
ATXN2 expr inh: Primary qHTS for Inhibitors of ATXN expression. 360,000 compounds, 0.72% hits. Potency, µM (doses to about 57 µM), without a hit: top-dose activity change, negative = inhibition, actives largely listed as inhibitors. HEK-293 ATXN2-luciferase reporter, luminescence, 24 h; also: % is scaled to controls: 0 for no effect and ±100 for the full control effect; nearly all actives have a fitted effect of over 55% in size
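ATXN2-luciferase reporter cells (luciferase flanked by upstream and downstream ATXN2 gene portions) were treated 24 h at 37 °C with compounds at up to 57 uM. SteadyGlo luminescence gave expression; GF-AFC fluorescence gave viability.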
S2 tox: Viability Counterscreen for Primary qHTS for Inhibitors of ATXN expression | S2 cells (HEK-293 line with an ATXN2-luciferase reporter) viability, CellTiter-Fluor protease fluorescence, 24 h | Potency, µM (titrated, usually from 56.7 µM), most hits filed as cytotoxic | 400,000 compounds, 0.49% hits | AID 651635, 2014; also: nearly all actives have a fitted effect of over 40% in size
A549 tox: Nrf2 qHTS screen for inhibitors: counterscreen for cytotoxicity; A549 ARE-Fluc cells, CellTiter-Fluor viability, 18-24 h; Potency, µM (titrated, usually from 46 µM), for inactives: at the highest dose activity change, negative = cytotoxicity, hits mostly inhibitors; 390,000 compounds, 0.16% hits; AID 504648, 2011; also: % is scaled to controls: 0 for no effect and ±100 for the full control effect
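A549 ARE-Fluc cells in 5% FBS OPTI-MEM, 5000 cells/well, rested 2 h then exposed to compounds in concentration-response for 18-24 h at 37 °C. Viability by CellTiter-Fluor fluorescence (Ex 405/Em 525) after 30 min; luciferase luminescence (BugLite, 15 min, RT) read afterwards.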
Numbers without * were called inactive; i = inactive; u = inconclusive; x = not tested or not shown; [ ] = remark or other dose. Calls follow the shape of the dose curve; as a rule, active = well fitted curve in the direction sought with a large enough effect; inconclusive = small, poorly fitted or top-dose-only effect, or another doubt; inactive = no such curve, though single readings can be large; an effect the other way counts as inactive or inconclusive. Potency is read from the fitted curve at half-maximal effect.

SMILES	Nrf2 inh	Nrf2 ARE act	ATXN2 expr inh	S2 tox	A549 tox
Cc1cc(C)nc(SCCC(=O)Nc2ccccc2Cl)n1	12µM*	0%	-10%	i	0%
COc1cc(S(N)(=O)=O)cc(C(=O)O)c1OC	x	x	4%	i	x
CC(C)C(=O)Nc1cccc(S(=O)(=O)c2cccc(NC(=O)C(C)C)c2)c1	21µM*	2%	-7%	i	-17%
O=C(CN1CCC(c2nc3ccccc3s2)CC1)NCc1cccs1	7.3µM*	4%	-2%	i	-2%[1.84 µM]
Cc1ccc(C)c(Nc2cc(C(=O)NCCCN(C)C3CCCCC3)c3ccccc3n2)c1	0%	5%	-15%	u	-1%
CC(C)Cn1c(N)c(C(=O)CSc2nc3ncc(Cl)cc3[nH]2)c(=O)n(C)c1=O	12µM*	4%	u	u	u
CC(/C=N/NC(=O)c1n[nH]c2c1CCC2)=C\c1ccccc1	28%	2%	-29%	u	u
CO[C@H]1/C=C\O[C@@]2(C)Oc3c(C)c(O)c4c(O)c(c5c(nc6cc(C)ccn65)c4c3C2=O)NC(=O)C(C)=CC=C[C@H](C)[C@H](O)[C@@H](C)[C@@H](O)[C@@H](C)[C@H](OC(C)=O)[C@H]1C	x	x	-10%	x	x
O=C(Nc1ccc(F)cc1)Nc1ccc(N2CCCC2)c(S(=O)(=O)Nc2ccccc2Cl)c1	23µM*	3%	u	u	u
Cc1ccc(/C=C2\SC(=S)N(CC(=O)Nc3cccnc3)C2=O)cc1	-14%	2%	1%[11.3 µM]	i	1%
Cc1ccccc1C(=O)Nc1ccccc1C(=O)N/N=C\c1ccco1	6%	u	-2%	i	11%
NCC[C@H](O)C(=O)N[C@H]1C[C@@H](N)[C@@H](O[C@H]2O[C@@H](CN)[C@@H](O)[C@@H](O)[C@@H]2O)[C@@H](O)[C@@H]1O[C@H]1O[C@@H](CO)[C@@H](O)[C@@H](N)[C@@H]1O	x	x	x	i	x
O=C(Nc1ccc(Br)cc1)c1ccc(F)c(S(=O)(=O)N2CCN(c3ccccn3)CC2)c1	23µM*	3%	u	i	-9%
C#CCOCCOCCOCCNc1nc(N2CCN(C(=O)CCCCCCCCCCNC(=O)[C@H]([C@@H](C)CC)n3cc(CCCCCN)nn3)CC2)nc(N2CCN(C(=O)CCCCCCCCCCNC(=O)[C@H](CO)n3cc(CCCCCN)nn3)CC2)n1	-25%	-6%	u	22µM*	u
O=c1[nH]n(Cc2ccccc2)c(=O)c2ccccc12	x	5µM*	67%	i	-3%
O=c1[nH]c2ccc(S(=O)(=O)N3CCN(S(=O)(=O)c4ccc5c(c4)OCCO5)CC3)cc2[nH]c1=O	12%	x	x	x	-4%
CC(C)(C)CC(=O)OCC(=O)[C@@]1(O)CC[C@H]2[C@@H]3CCC4=CC(=O)C=C[C@]4(C)[C@H]3[C@@H](O)C[C@@]21C	x	x	-14%	u	x
Cc1noc2ncnc(N3CCCC(C(=O)Nc4cccc(C(F)(F)F)c4)C3)c12 (stereo unspecified)	5.8µM*	3%	20µM*	x	-12%
CC(C)CCCCCCCCCCCCC(=O)NCC(=O)NC1C(C)OC(Nc2ncnc3nc[nH]c23)C(O)C1O (stereo unspecified)	0.037µM*	-2%	u	u	u
Cc1ccc2c(n1)sc1c(-c3ccc(Br)cc3)c(C#N)c(N)nc12	21µM*	4%	u	i	u
c1ccc(CNCCCNCCCCNCCCNCc2ccccc2)cc1	u	-4%	28µM*	u	-13%
COc1ccc(C(=O)Nc2ccc(Cc3ccncc3)cc2)cc1Br	18µM*	4%	x	u	u
O=C(Nc1ccc2nc(SCC(=O)N3CCOCC3)sc2c1)c1cccc(Cl)c1	23µM*	0%	x	x	u
O=C(CSc1ncnc2c1oc1ccccc12)c1cccs1	u	3.5µM*	11%	i	-3%
COc1ccc(CN2CCCC(n3cc(C(=O)N4CCCCC4)nn3)C2)c(OC)c1OC (stereo unspecified)	x	x	x	i	x
SMILES	Nrf2 inh	Nrf2 ARE act	ATXN2 expr inh	S2 tox	A549 tox
Clc1ccc(-c2noc(CSc3nnc(Cc4cccs4)n3-c3ccccc3)n2)cc1	16µM*	0%	u	u	-8%
CCc1nc2ccccc2c(=O)n1NC(=O)c1c(O)c2ccccc2[nH]c1=O	4%	-1%	-3%	i	-1%
O=C(NCCO)C(=O)Nc1c2c(nn1-c1ccc(F)cc1)CSC2	x	0%	2%	i	5%
Cn1nc([N+](=O)[O-])nc1S(C)(=O)=O	23µM*	-2%	u	u	-8%
COc1ccc(/C=C/C(=O)Nc2ccc(C)c(S(=O)(=O)N3CCOCC3)c2)cc1	23µM*	0%	22µM*	u	-10%
Cc1oc(-c2ccccc2NS(C)(=O)=O)nc1CN(C)Cc1ccc(Cl)cc1	x	x	x	i	x
O=C1NC(=O)/C(=C/c2ccco2)N1	4%	1%	3%	i	1%
CC(C)N1CCN(C(=O)c2cnn(-c3nccc(-c4ccc5c(c4)OCO5)n3)c2-c2ccco2)CC1	x	x	x	i	x
CC1(C)S[C@@H]2[C@H](NC(=O)C(C(=O)O)c3ccsc3)C(=O)N2[C@H]1C(=O)O (stereo partly specified)	x	x	x	i	x
CCOc1ccccc1NC(=O)CSc1nnc(N)s1	u	3%	-7%	i	3%
CN(C)S(=O)(=O)Oc1ccsc1C(=O)Nc1ccc(Br)cc1	21µM*	11%	5%[11.3 µM]	x	u
COc1cc(-c2cc(C)c3cccc(OC)c3n2)cc2c1OCCN(C(=O)CCn1ccc(C)n1)C2	x	x	x	i	x
COc1cccc(Cc2nc3cccnc3n2C2CCN(C(=O)c3n[nH]c4c3CCCC4)CC2)c1	x	x	x	i	x
COC(=O)C1CCN(Cc2ccc3c(c2)CN(C(=O)C2CCCN(c4ccccn4)C2)CCO3)CC1 (stereo unspecified)	x	x	x	i	x
Cc1occc1C(=O)N/N=C/C(Br)=C/c1ccccc1	u	16µM*	43%[11.3 µM]	i	-16%
COc1ccc(C(=O)C(CN2CCCC2)c2ccccc2)cc1 (stereo unspecified)	-13%	u	u	x	-6%
CCN(CC(=O)Nc1c(F)cccc1F)C(=O)c1cccc(S(=O)(=O)N2CCc3ccccc3C2)c1	-16%	0%	-8%	i	-13%
Cc1onc(-c2c(Cl)cccc2Cl)c1C(=O)N/N=C(\N)COc1ccc(Cl)cc1	8.2µM*	-1%	u	u	-28%
Cc1nc(NC(=O)c2ccccc2)sc1-c1csc(NCc2ccccc2)n1	21µM*	3%	-22%	i	-16%
CCOC(=O)c1cccc(Nc2cc(C)nc(C)n2)c1	14%	6%	4%	i	-11%
CCCCCc1cc(=O)oc2c(C(CCN(CC)CC)c3cc(OC)c(OC)c(OC)c3)c(OC)cc(OC)c12 (stereo unspecified)	3%	-2%	u	32µM*	-18%
Cc1onc(-c2ccccc2Cl)c1C(=O)OCC(=O)Nc1cccc(S(=O)(=O)N2CCOCC2)c1	18µM*	0%	-20%	i	-7%

Screens from PubChem BioAssay.
